Rows were chosen to be rich in hits. Some 15% of all compounds tested hit in one or more screens of this group.
Pf growth 48h: Primary qHTS for delayed death inhibitors of the malarial parasite plastid, 48 hour incubation; P. falciparum luciferase growth in erythrocytes, 48 h; 5.9% of 310,000 active; Potency, µM (titrated, usually from 28.7 µM), inactives show at the top dose activity change, negative = inhibition, hits mostly inhibitors; note: potency is the fitted concentration of half-maximal effect; % is set by controls: 0 for no effect and ±100 for the full control effect
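Growth was read as firefly luciferase luminescence after a 48 h, 37 C, 5% CO2 exposure of compounds to reporter-bearing P. falciparum cultures (0.1% parasitemia, 2% hematocrit final) in Albumax-supplemented RPMI 1640.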
SARS PLpro yeast: qHTS of Yeast-based Assay for SARS-CoV PLP. 0.19% of 330,000 active. Potency, µM (series often up to 32.9 µM), inactives show at the top dose activity, positive = growth rescue, hits mostly activators. AID 485353, 2010. S. cerevisiae expressing SARS-CoV PLpro, growth rescue; calls by dose curve; note: potency is the fitted concentration of half-maximal effect; 0% is about no effect; nearly all actives have a fitted effect of over 55% in size
Pf growth 96h: Primary qHTS for delayed death inhibitors of the malarial parasite plastid, 96 hour incubation. Potency, µM (series often up to 28.7 µM), without a hit: at the highest dose activity change, negative = inhibition, most hits filed as inhibitors. P. falciparum luciferase reporter growth, 96 h. 6.9% of 320,000 active; note: potency is the fitted concentration of half-maximal effect; % is set by controls: 0 for no effect and ±100 for the full control effect
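Infected RBCs, 2% Hct / 0.05% parasitemia final; luciferase-reporter P. falciparum; cpd 96 h, 37 C, 5% CO2; luciferase detection reagent; luminescence.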
HCV inhibitor: qHTS Assay for Inhibitors of Hepatitis C Virus (HCV); AID 651820, 2012; Huh7.5.1 HCVcc-Cre infection, luciferase reporter, 44 h; Potency, µM (titrated, usually from 41.8 µM), for the others: at the top dose activity change, negative = inhibition, usual class: inhibitors; 3.4% of 340,000 active; note: potency is the fitted concentration of half-maximal effect; % is set by controls: 0 for no effect and ±100 for the full control effect
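A cell-based infection assay in which seeded cells (1,000 per well) receive test compound after 4 h, are inoculated with HCVcc-Cre at approximately 0.5 moi, and are incubated 44 h before luminescence detection.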
Sm TGR inh: qHTS Assay for the Inhibitors of Schistosoma Mansoni Peroxiredoxins. Potency, µM (doses to about 114 µM), inactives show top-dose activity change, negative = inhibition, usual class: inhibitors. 3% of 360,000 active. purified TGR, DTNB reduction, TNB absorbance 405 nm; note: potency is the fitted concentration of half-maximal effect; % is set by controls: 0 for no effect and ±100 for the full control effect; nearly all actives have a fitted effect of over 60% in size
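Kinetic colorimetric format: TGR-catalysed, NADPH-driven DTNB reduction monitored via TNB absorbance. Enzyme dispensed at 20 nM; compound exposure 15 min at room temperature before reaction start.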
HCMV inh: qHTS Assay for inhibitors of the human cytomegalovirus (HCMV). HFF cells, HCMV-luciferase reporter, 72 h; active compounds read low. activity change, negative = inhibition, % at 57.5 µM. 4.5% of 410,000 active. AID 1259415, 2018; in the data active = activity change below about -60%; inconclusive = no clear call, values can overlap the other calls; inactive = above about -39%; note: % is set by controls: 0 for no effect and ±100 for the full control effect
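Two compound doses tested in HFFs infected with HCMV-luciferase, MOI 1 PFU/cell, 72 h at 37C. Lysate luminescence read with OneGlo; data normalized against buffer-only and 10uM Salinomycin inhibitor controls.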
Starred values were filed as active, the others as inactive; i = inactive; ? = inconclusive; · = no result shown. Unless noted, calls come from the whole dose curve; as a rule, active = well fitted curve in the direction sought with a large enough effect; inconclusive = small, poorly fitted or top-dose-only effect, or another doubt; inactive = no such curve, though single readings can be large; an effect the other way counts as inactive or inconclusive.

SMILES | Pf growth 48h | SARS PLpro yeast | Pf growth 96h | HCV inhibitor | Sm TGR inh | HCMV inh
O=C(CN1C(=O)COc2ccc(S(=O)(=O)N3CCCC3)cc21)NCc1ccccn1 | -7% | -5% | -2% | 12% | -5% | -39
CCCCCCCCCCCNC(=O)c1ccoc1C | ? | -61% | ? | 5% | 18µM* | 0
Cc1ccc(NC(=S)NCCc2ccccc2)c(C)c1 | ? | -31% | 5% | ? | 2% | ?
COc1ccc(NC(=O)c2cc(C3CCCCN3C(=O)c3cccs3)on2)c(C)c1 (configuration not stated) | · | · | · | · | · | -35
Cn1c(-c2cccnc2)cc2cnc(Nc3ccc4c(c3)OCO4)cc21 | · | · | · | · | · | 22
CCOC(=O)C1CN(S(=O)(=O)c2ccccc2)CCN1S(=O)(=O)c1ccccc1 (configuration not stated) | · | -1% | ? | -12% | -24% | 10
O=C(O)c1cccc(-c2ccc(/C=N/n3cnc4sc5c(c4c3=O)CCCC5)o2)c1 | 5% | 0% | 19% | · | -13% | ·
Cc1ccc(NNC(N)=S)cc1Cl | 18% | -5% | 44% | 28% | 40µM* | 11
CCCCOC(=O)c1ccc(NC(=O)C(CCS(C)(=O)=O)NC(C)=O)cc1 (configuration not stated) | 56% | 12% | 5.2µM* | 0% | -2% | 31
COc1ccc(C(=O)NC(=S)Nc2cccnc2)cc1[N+](=O)[O-] | -1% | -1% | 5% | -27% | 16µM* | 9
CCCCCC/C(=N/O)c1ccccn1 | 12µM* | -23% | ? | -13% | 5% | 71
CCCCCCCNC(=O)C1(CC2CC(c3cccc(Br)c3)=NO2)CCN(C(=O)OC(C)(C)C)CC1 (configuration not stated) | ? | -3% | 4.7µM* | -17% | -4% | 2
CC(C)(C)NC(=O)CN(C(=O)CN1C(=O)C(=O)c2ccccc21)C(C)(C)C | 15% | -6% | 13µM* | 15% | -1% | 5
Cc1c(-c2cccc(Cl)c2)nc2ccccc2c1C(=O)OCC(=O)Nc1ccc2c(c1)OCO2 | ? | 0% | 2.1µM* | ? | -3% | ?
Cc1ccc(C(=O)N2CCCC2(C)C(=O)NCC(C)C)cc1F (configuration not stated) | · | · | · | · | · | -35
CCc1ccc(NC(=O)c2cnn(-c3ccccc3)c2-n2cccc2)cc1 | · | · | · | · | 27% | -29
CC1(C)Cc2c(ccc3ccccc23)C(c2cc3ccccc3oc2=O)=N1 | ? | 0% | 10µM* | ? | 11% | -25
COc1cccc(NC(=O)N(Cc2cc3cc(C)cc(C)c3[nH]c2=O)CC2COCCO2)c1 (configuration not stated) | 9.3µM* | 8% | 61% | ? | -6% | 25
Cc1cccc(C(=O)Nc2sc3c(c2C(=O)NC(C)C)CCCC3)c1 | · | · | · | · | -3% | -8
N#Cc1nc(COc2cccc(Cl)c2)oc1NCCc1ccccc1 | · | · | · | · | 0% | 8
NC(=S)NNc1ccc(Cl)c(Cl)c1 | 51% | -22% | -12% | -10% | 2µM* | 1
Cc1cc2cc(CN(Cc3ccco3)C(=O)NCc3ccccc3)c(=O)[nH]c2cc1C | ? | -4% | 53% | -6% | 7% | -11
CC(C)(C)OC(=O)N[C@@H](C(=O)OC(C)(C)C)c1ccc(Br)cc1 | ? | -3% | ? | ? | -6% | -26
CNCCCC1c2ccccc2C=Cc2ccccc21 | ? | 2% | 12µM* | ? | 1% | -6
CC(C)(C)C(=O)NC(=S)NCc1ccccc1 | -31% | -12% | 9.3µM* | 5% | 40µM* | ?
SMILES | Pf growth 48h | SARS PLpro yeast | Pf growth 96h | HCV inhibitor | Sm TGR inh | HCMV inh
COc1ccc(Cl)cc1NS(=O)(=O)c1ccc2c(c1)NC(=O)CCS2 | 17% | 0% | 7.4µM* | 0% | 0% | 0
CCN1CCN(CCNC(=O)C2CCCN(Cc3nc(-c4cccc(Cl)c4)oc3C)C2)CC1 (configuration not stated) | · | -4% | -23% | 10µM* | -1% | ?
O=C(CCC(=O)N1CCN(Cc2ccc(F)cc2)CC1)Nc1nnc(C(F)(F)F)s1 | -3% | 1% | 37% | 13% | -9% | -34
CC(=O)NCCCc1nc2ccccc2n1Cc1ccccc1F | 5% | 3% | -7% | 5% | 5% | 0
COc1ccc(CCNC(=O)CSc2cn(Cc3ccccc3)c3ccccc23)cc1OC | ? | 6% | ? | 11µM* | 3% | -24
COc1ccc(CNC(=O)c2cc3cccc(O)c3oc2=N)cc1 | ? | 6% | ? | 11% | -1% | -17
O=C(NCc1ccccc1)c1cccc(NC(=O)C2CCCC2)c1 | · | · | · | ? | · | -20
Cc1ccc(C)c(N2CCN(C(=O)c3cc4c(=O)n(Cc5cccnc5)ccc4nc3C)CC2)c1 | · | · | · | · | -2% | -7
Cc1ccc(N=CC2=C(O)CC(c3ccccc3Cl)CC2=O)cc1 (configuration not stated) | 26% | 0% | 1% | 14% | 0% | 45
CCCCCCCC(=O)Nc1cc(C(=O)NCc2ccc(C)cc2)ccc1N1CCC2(CC1)CC(c1cccc(Br)c1)=NO2 | -3% | -1% | 46% | 5% | 0% | -11
O=C(C(Cc1ccccc1)N1C(=O)c2ccccc2C1=O)N1CCc2ccccc21 (configuration not stated) | 15µM* | 4% | ? | -15% | -5% | 19
O=S(=O)(Nc1nc2ccccc2nc1NCc1ccco1)c1ccc(Cl)cc1 | -3% | -25% | 17% | 0% | 0% | 30
OC1CCCN(c2c3c(nc4cc(-c5cccc(F)c5)nn24)CCCC3)C1 (configuration not stated) | ? | -1% | ? | 6.3µM* | · | 5
Fc1cccc(Nc2nc3ccccc3n3nnnc23)c1 | · | 7% | 6.6µM* | 16% | 3% | 168
CCOC(=O)c1ccc(S(=O)(=O)N2CCC(C(=O)NCC3CCCCC3)CC2)cc1 | ? | -1% | -9% | 17% | 1% | 0
Cc1cc2nc(C3CCCCC3)c(Cc3cccc(F)c3)n2c(C)c1Br | · | · | · | · | · | -27
